# Reference: PubChem BioAssay (EPA / NIEHS)
# Records with an inconclusive call do not appear. A structure can be active in one record and inactive in another. Activity calls are given as the source filed them. How the source made its calls: active means hit-call score of the fitted dose curve at least 0.9, where 1 is the maximum; inconclusive means response in the unintended direction; inactive means score below 0.9.
# Test: ACEA_AR_agonist_AUC_viability: ACEA Biosciences xCELLigence Real-Time Cell Analysis on Androgen Receptor Agonism for Viability (AID 2283775);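 on AC50: viability read 80 hours after compound addition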
# Protocol: ACEA_AR_agonist is a cell-based, single-readout assay that uses 22Rv1, a human prostate cancer cell line, with measurements taken at 80 hours after chemical dosing in a 384-well plate, although TO5 and TO6 (mc0.srcf) used a 96-well plate. Differences in plate size can be ignored given data normalization.ACEA_AR_80hr is one of two assay component(s) measured or calculated from the ACEA_AR assay. It is designed to make measurements of real-time cell-growth kinetics, a form of growth reporter, as detected with electrical impedance signals by Real-Time Cell Electrode Sensor (RT-CES) technology.Data from the assay component ACEA_AR_AUC_viability was analyzed in the positive analysis fitting direction relative to DMSO as the negative control and baseline of activity. Using a type of growth reporter, loss-of-signal activity can be used to understand changes in the viability. Furthermore, this assay endpoint can be referred to as a secondary readout, because this assay has produced multiple assay endpoints where this one serves a viability function. To generalize the intended target to other relatable targets, this assay endpoint is annotated to the cell cycle intended target family, where the subfamily is cytotoxicity.
# The xCELLigence system Multi-E-Plate stations were used to measure the time-dependent response to chemicals. Each compound was tested in an eight-point, 1:4 serial dilution series starting at a maximum final concentration of 100 uM. A maximum starting concentration of 0.5% DMSO was present in the 100 uM chemical samples and was diluted along with the test article dilution series. The screen was performed in biological duplicate using two separate, 96-well, E-Plates 96 for each dilution series (n = 2). Positive controls (MG132 and testosterone) and a negative control (assay media) were tested in quadruplicate on each testing plate. Then, 0.5% and 0.125% DMSO were tested in duplicates in each plate to serve as solvent controls for the 2 highest concentrations of testing compounds: 100 uM and 25 uM. Reference compounds were tested with 8 concentrations with 1:5 serial dilutions. All screening was carried out by ACEA Biosciences, Inc. (San Diego, CA). 22Rv1 cells purchased from ATCC were maintained in media supplemented with 10% fetal bovine serum (FBS). Before screening, 22Rv1 cells were preconditioned in assay medium. Cells were then detached and seeded in E-Plates 96 in assay medium. After overnight monitoring of growth once every hour, compounds were added to […] cells and remained in the medium until the end of the experiment. Cellular responses were then recorded once every 5 min for the first 5 h, and once every hour for an additional 100 h.
SMILES,AC50,outcome
CCc1nn(C)c(C(=O)NCc2ccc(C(C)(C)C)cc2)c1Cl,25.3 µM (active),–
COP(N)(=O)SC (stereo not given),–,inactive
CCOC(=O)CC(SP(=S)(OC)OC)C(=O)OCC (stereo not given),92.5 µM (active),–
N#Cc1cc(Br)c(O)c(Br)c1,59.6 µM (active),–
CCOC(=O)C(Cl)Cc1cc(-n2nc(C)n(C(F)F)c2=O)c(F)cc1Cl (stereo not given),–,inactive
Cc1ccc(-c2c(Cl)nc(C#N)n2S(=O)(=O)N(C)C)cc1,19.2 µM (active),–
CCCC1COC(Cn2cncn2)(c2ccc(Cl)cc2Cl)O1 (stereo not given),–,inactive
COc1ccc(C(c2ccc(OC)cc2)C(Cl)(Cl)Cl)cc1,80.8 µM (active),–
C=CCC1=C(C)[C@@H](OC(=O)[C@@H]2[C@@H](C=C(C)C)C2(C)C)CC1=O,66.9 µM (active),–
CCNc1nc(Cl)nc(NC(C)C)n1,–,inactive
CCCCNC(=O)n1c(NC(=O)OC)nc2ccccc21,45.6 µM (active),–
CC(C)(C)c1ccc(CSc2cnn(C(C)(C)C)c(=O)c2Cl)cc1,16 µM (active),–
CC1COC(Cn2cncn2)(c2ccc(Oc3ccc(Cl)cc3)cc2Cl)O1 (stereo not given),44.8 µM (active),–
CON(C)C(=O)Nc1ccc(Cl)c(Cl)c1,–,inactive
CCCCOC(=O)c1ccccc1C(=O)OCCCC,77.2 µM (active),–
O=C(O)c1nc(Cl)ccc1Cl,–,inactive
CCON=C(CC)C1=C(O)CC(c2c(C)cc(C)cc2C)CC1=O (stereo not given),–,inactive
CCOP(=S)(OCC)SCn1c(=O)oc2cc(Cl)ccc21,91.5 µM (active),–
COC(=O)C(C)Oc1ccc(Oc2ccc(Cl)cc2Cl)cc1 (stereo not given),50 µM (active),–
Oc1ccccc1-c1ccccc1,50 µM (active),inactive

SMILES,AC50,outcome
Cc1c(F)c(F)c(COC(=O)C2C(/C=C(\Cl)C(F)(F)F)C2(C)C)c(F)c1F (stereo not given),–,inactive
COC(=O)C=C(C)OP(=O)(OC)OC,29.8 µM (active),–
CNC(=S)S,–,inactive
C=CCC1=C(C)C(OC(=O)C2C(C=C(C)C)C2(C)C)CC1=O (stereo not given),52.5 µM (active),–
CC(C)Oc1cc(-n2nc(C(C)(C)C)oc2=O)c(Cl)cc1Cl,50 µM (active),–
COP(=S)(OC)Oc1nc(Cl)c(Cl)cc1Cl,–,inactive
CN(C)C(=S)SSC(=S)N(C)C,20 µM (active),–
OC(c1ccc(Cl)cc1)(c1cncnc1)c1ccccc1Cl (stereo not given),72 µM (active),–
CCCCNC(=O)OCC#CI,11.6 µM (active),–
CCCCC(CC)COC(=O)c1ccccc1C(=O)OCC(CC)CCCC (stereo not given),50 µM (active),–
CS/C(C)=N/OC(=O)N(C)SN(C)C(=O)O/N=C(\C)SC,79.6 µM (active),–
CC(Oc1ccc(Cl)cc1Cl)C(=O)O (stereo not given),–,inactive
CO/C=C(/C(=O)OC)c1ccccc1Oc1cc(Oc2ccccc2C#N)ncn1,46.7 µM (active),–
C=CC1(C)OC(=O)N(c2cc(Cl)cc(Cl)c2)C1=O (stereo not given),38.5 µM (active),–
CCNc1nc(Cl)nc(NCC)n1,–,inactive
COc1cnc(OC)n2nc(NS(=O)(=O)c3c(OCC(F)F)cccc3C(F)(F)F)nc12,–,inactive
Fc1ccc(Oc2ccnc3cc(Cl)cc(Cl)c23)cc1,76.3 µM (active),–
COC(=O)N(OC)c1ccccc1COc1ccn(-c2ccc(Cl)cc2)n1,25.9 µM (active),–
N#Cc1nn(-c2c(Cl)cc(C(F)(F)F)cc2Cl)c(N)c1S(=O)C(F)(F)F (stereo not given),40.6 µM (active),–
